Bioassay records deposited in PubChem BioAssay by National Center for Advancing Translational Sciences (NCATS).
Sfp PPTase inh: qHTS Assay for Inhibitors of Bacillus subtilis Sfp phosphopantetheinyl transferase (PPTase). 4'-phosphopantetheinyl transferase ffp (Bacillus subtilis), Q9F4F7. Biochemical Sfp PPTase activity, qHTS. Potency, µM, most hits filed as inhibitors. 310,000 compounds, 3.5% hits. AID 1490, 2009;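 note: the enzyme is Sfp with the accession as filed and its product quenches rhodamine fluorescence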
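With Hepes-Na pH 7.6 buffer containing 10 mM MgCl2, Sfp (15 nM) modified BHQ-2-YbbR (12.5 uM) using rhodamine-CoA (5 uM). Two reads 30 minutes apart at 525/598 nm yielded each well's rate.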
G9a inh: qHTS Assay for Inhibitors of Histone Lysine Methyltransferase G9a; 350,000 compounds, 8.8% hits; Potency, µM (titrated, usually from 102 µM), most hits filed as inhibitors; Histone-lysine N-methyltransferase EHMT2 (Homo sapiens), Q96KQ7; AID 504332, 2011; G9a H3K9 monomethylation, AlphaScreen, 2 h; note: nearly all actives have a fitted effect of over 75% in size
Target sequence (Q96KQ7 913-1193 limits assumed): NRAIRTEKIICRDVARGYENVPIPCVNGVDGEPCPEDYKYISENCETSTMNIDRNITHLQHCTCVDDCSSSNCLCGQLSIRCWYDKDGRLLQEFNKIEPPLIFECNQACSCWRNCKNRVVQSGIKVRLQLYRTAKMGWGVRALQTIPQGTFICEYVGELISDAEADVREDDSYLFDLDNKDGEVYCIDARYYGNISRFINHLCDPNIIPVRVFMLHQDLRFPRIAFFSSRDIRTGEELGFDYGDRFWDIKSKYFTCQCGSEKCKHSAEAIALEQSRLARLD
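Compounds were preincubated with 20 nM G9a for 15 min, after which biotinylated H3K9 peptide (500 nM) and SAM (20 uM) started a 2 h room-temperature reaction. Monomethylated product was quantified by antibody-based AlphaScreen chemiluminescence.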
BAZ2B inh: qHTS Assay for Inhibitors of BAZ2B. Potency, µM (doses to about 114 µM), most hits filed as inhibitors. Bromodomain adjacent to zinc finger domain protein 2B (Homo sapiens), Q9UIF8. AlphaScreen BAZ2B-H3K14Ac peptide displacement. 360,000 compounds, 4.4% hits. AID 504333, 2011; note: nearly all actives have a fitted effect of over 60% in size
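Multi-concentration screen (max 110 uM) measuring displacement of acetylated histone H3 peptide from BAZ2B by AlphaScreen, using 50 nM protein, 50 nM peptide and 10 ug/mL streptavidin donor plus Ni-chelate acceptor beads.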
JMJD2A Tudor inh: qHTS Assay for Inhibitors of JMJD2A-Tudor Domain. AID 504339, 2011. 390,000 compounds, 4.4% hits. Lysine-specific demethylase 4A (Homo sapiens), O75164. AlphaScreen JMJD2A-Tudor / H3K4me3 peptide binding. Potency, µM (top dose mostly 114 µM), usual class: inhibitors; note: nearly all actives have a fitted effect of over 50% in size
HP1b binding inh: HTS for Inhibitors of HP1-beta Chromodomain Interactions with Methylated Histone Tails; Chromobox protein homolog 1 (Homo sapiens), P83916; AlphaScreen HP1-beta / biotin-H3K9me3 peptide binding; Potency, µM (titrated, usually from 114 µM), most hits filed as inhibitors; 390,000 compounds, 0.56% hits; AID 540317, 2011; note: nearly all actives have a fitted effect of over 70% in size
Target sequence (P83916 whole entry, looked up): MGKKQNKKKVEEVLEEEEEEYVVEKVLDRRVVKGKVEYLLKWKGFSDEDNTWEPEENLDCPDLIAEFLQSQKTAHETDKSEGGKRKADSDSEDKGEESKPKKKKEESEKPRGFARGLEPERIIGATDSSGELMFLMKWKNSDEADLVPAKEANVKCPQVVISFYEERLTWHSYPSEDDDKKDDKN
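HP1-beta protein (50 nM final) preincubated 30 min at room temperature with biotinylated H3(1-18)K9me3 peptide (50 nM) in PBS pH 7.4, 0.01% Tween-20, then compound added for 30 min. AlphaScreen streptavidin donor/nickel chelate acceptor beads (10 ug/mL final), 30 min dark, luminescence read.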
L3MBTL1 inh: qHTS Assay for the Inhibitors of L3MBTL1; Lethal(3)malignant brain tumor-like protein 1 (Homo sapiens), Q9Y468; AlphaScreen L3MBTL1–H3K9me1 peptide binding; Potency, µM (highest dose often 57.1 µM), usual class: inhibitors; 230,000 compounds, 0.66% hits; note: nearly all actives have a fitted effect of over 60% in size
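L3MBTL1 (50 nM) pre-complexed 30 min with biotinylated H3(1-15)K9me1 peptide (75 nM), then compounds added for 30 min at room temperature; AlphaScreen streptavidin donor/nickel chelate acceptor beads (10 ug/mL final) read after 30 min dark incubation.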
Hits are given with their value; – = inactive; ? = inconclusive; · = no result given; [ ] = another dose, or the depositor's remark. Compounds with a hit are over-represented: about 12% of the library has one in this group of screens. Calls come from the whole dose curve; as a rule, active = well fitted curve in the direction sought with a large enough effect; inconclusive = small, poorly fitted or top-dose-only effect, or another doubt; inactive = no such curve, though single readings can be large; an effect the other way counts as inactive or inconclusive.

SMILES | Sfp PPTase inh | G9a inh | BAZ2B inh | JMJD2A Tudor inh | HP1b binding inh | L3MBTL1 inh
O=C(CCn1cccc1)NCc1ccc2c(c1)OCO2 | – | ? | 50.1µM | ? | ? | –
O=C(NCc1n[nH]c(=S)n1-c1cccc(C(F)(F)F)c1)c1ccco1 | – | 13µM | – | 13µM | – | ·
CC1Cc2cc(S(=O)(=O)N(C)c3ccc(Br)cc3)ccc2N1C(=O)C1CC1 (stereo not given) | · | – | – | – | – | ·
CC1(C)Cc2c(c(-c3ccco3)nc3sc4c(NCCO)ncnc4c23)CO1 | 50µM | ? | · | – | – | ·
COc1ccc(-n2c(Cc3cc(=O)[nH]c(=O)[nH]3)nnc2SCC(=O)N2CCC(C)CC2)cc1 | – | ? | – | – | – | ·
Cn1nnnc1Sc1ncnc2scc(-c3ccc4c(=O)ccoc4c3)c12 | · | · | · | – | · | ·
CCCCOc1ccccc1C(=O)N(Cc1sccc1C)C1CCS(=O)(=O)C1 (stereo not given) | · | – | – | – | – | ·
COc1ccccc1NS(=O)(=O)c1cccc(C(=O)N/N=C/c2ccc(NC(C)=O)cc2)c1 | – | –[12.7 µM] | – | – | – | –
CC(=O)N(Cc1cc(=O)[nH]c2ccccc12)c1ccccc1C | – | 25µM | – | ? | – | ·
c1ccc(-c2nccc(-c3ccco3)n2)nc1 | – | ? | 31.6µM | ? | – | –
CS(=O)(=O)c1ccc(C(=O)N2CCc3ccccc3C2)cc1 | – | – | · | – | – | –
CCOC(=O)c1ccc2c(c1)n(CC)c(/C=C/N(C)c1ccccc1)[n+]2CC | – | – | ? | – | ? | –
O=C(CS(=O)(=O)c1cn(CC(=O)N2CCCC2)c2ccccc12)Nc1ccccc1 | – | – | – | – | – | ·
CCN(CC)CCC(=O)c1ccc(F)cc1 | – | 39.8µM | – | – | – | –
Cc1ccc2nc(/N=C(\N)NC(=O)N3c4ccccc4Sc4ccccc43)nc(C)c2c1 | – | 50µM | – | – | – | –
N#CC1=C(N)SC(N)=C(C#N)C1C1CC=CCC1 (stereo not given) | 20µM | ? | – | – | – | ·
CN(C)/C=N/c1nc2c(ncn2C2CC(O)C(CO)O2)c(=O)[nH]1 (stereo not given) | · | · | · | – | – | ·
C=CCOc1ccc(C2C(C(=O)c3ccco3)=C(O)C(=O)N2c2nnc(C)s2)cc1 (stereo not given) | 7.1µM | –[12.7 µM] | 79µM | 28µM | – | –
c1ccc2oc(C3=NNC(=NC4CC4)SC3)cc2c1 | – | 11.2µM | ? | ? | – | –
O=C(CSc1nc2ccccc2[nH]1)NCc1ccc2c(c1)OCO2 | – | 25.1µM | – | – | – | –
O=C(O)c1cc([N+](=O)[O-])c(NCc2cccnc2)c([N+](=O)[O-])c1 | – | 44.7µM | ? | – | – | –
COc1ccccc1C1/C(=C(\O)c2ccc3c(c2)OCCO3)C(=O)C(=O)N1CCCN(C)C (stereo not given) | – | – | – | · | · | –
CC(C)C(C)(C#N)NC(=O)CSc1nnc(-c2ccncc2)n1Cc1ccccc1 (stereo not given) | – | – | – | 70.8µM | ? | –
COc1ccccc1CNS(=O)(=O)c1c(C)nc2sc(C)cn2c1=O | · | – | – | – | – | ·
CCc1cccc(C)c1NS(=O)(=O)c1c(C(=O)N2CCC(C)CC2)c(C)n(C)c1C | · | – | ? | – | – | ·
SMILES | Sfp PPTase inh | G9a inh | BAZ2B inh | JMJD2A Tudor inh | HP1b binding inh | L3MBTL1 inh
COc1ccc(Cl)cc1NC(=O)c1ocnc1C | – | 50.1µM | – | – | – | –
CCN1c2ccccc2-c2nc(SCC(=O)Nc3cccc(C(F)(F)F)c3)ncc2S1(=O)=O | · | – | – | – | – | ·
O=C(CCCN1C(=O)c2cccc3cccc(c23)C1=O)N1CCN(c2ccc(F)cc2)CC1 | – | ? | – | – | – | –
C=CCn1c(SCC(=O)NCCCC)nc2scc(-c3ccco3)c2c1=O | 20µM | – | ? | 56µM | ? | –
O=C(CSc1nnc(-c2ccc(S(=O)(=O)N3CCCC3)cc2)n1CC1CCCO1)NC1CC1 (stereo not given) | – | 50.1µM | – | – | – | –
O=C(Nc1ccc(Cl)cc1)N1CCN(c2ccccc2)CC1 | – | – | – | –[11.4 µM] | – | –
O=C(NNc1nc(-c2ccccc2)cs1)c1ccc(F)cc1 | ? | 20µM | – | – | – | –
Cc1ccc2c(c1)NC(=O)C(CC(=O)NCCCN1CCc3ccccc3C1)O2 (stereo not given) | 50.1µM | 50.1µM | – | – | – | ·
COc1ccc(OCc2nc3ccccc3n2C(C)c2ccccc2)cc1 (stereo not given) | · | ? | – | – | – | ·
C=CCOc1ccc(C2/C(=C(/O)c3ccc4c(c3)CC(C)O4)C(=O)C(=O)N2CCCN2CCOCC2)cc1 (stereo not given) | – | 45µM | – | ? | – | ·
O=C(CCCc1ccccc1)N1CCN(C2CCCCC2)CC1 | – | – | – | – | – | –
O=C(Nc1nnc(SCc2ccccn2)s1)C1CC(=O)N(c2ccccc2)C1 (stereo not given) | – | ? | – | – | – | –
COc1ccc2[nH]c3c(c2c1)CCN1C(=O)C(CC(=O)NCc2ccco2)C[C@H](C(=O)N(C(C)C)C(C)C)[C@@]31C (stereo not given in full) | · | · | · | ? | – | –
